Laboratory results: PubChem BioAssay AID1578 (Sanford-Burnham Center for Chemical Genomics, 2009)
The whole screen tested about 290,000 compounds, of which about 3,000 (1%) were called active. What follows is part of a selection rich in actives, with near analogues and random picks from the rest. A number with no mark means an inactive call. No stated cut-off is given here; in the data, active means inhibition mostly above about 36% (no sharp cut-off); inactive means mostly below about 34%.

Test: inhibition of NOD1-driven NF-kB reporter – cell-based, luminescence, uHTS, primary screen (AID 1578);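 further: HEK-293T reporter cells stimulated with the NOD1 agonist gamma-tri-DAP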
Details: NOD1-driven NF-kB luciferase reporter cells, at 4 µM, stronger effect = higher value

| Compound | inhibition |
| --- | --- |
| COc1ccc(C2NCCn3cccc32)cc1 (stereo unspecified) | 112% (active) |
| COc1ccc2cc(S(=O)(=O)N3CCOCC3)ccc2c1 | -5.6% |
| Cc1cc(=O)[nH]c(N=N/C(=N/Nc2ccccc2C)c2ccccc2)n1 | 45.2% |
| CNC(=S)NCCc1ccc(OC)c(OC)c1 | 24.7% |
| Cc1ccc(C)c(-n2nnnc2SCC(=O)Nc2c(C)n(C)n(-c3ccccc3)c2=O)c1 | -6.2% |
| O=C(Nc1ccccc1)Nc1ccc2ocnc2c1 | -32.4% |
| CCOC(=O)c1ccccc1NC(=O)c1cc2ccccc2o1 | -31.6% |
| Clc1ccc(-c2nc3n(n2)Cc2ccccc2-3)cc1 | -7.2% |
| CCOC(=O)N1CCN(C(=O)CSCC(=O)Nc2nc(-c3ccccc3)cs2)CC1 | -14% |
| Cc1ccccc1COC(=O)c1cc([N+](=O)[O-])ccc1N1CCOCC1 | -37.5% |
| CC/C(C)=N\N=C\c1c(O)n(CC)c2cc(C3=NNC(=O)CC3)ccc12 | -29.5% |
| Cc1nc(Cl)c(C(=O)NCc2ccccc2)c(C)c1Cl | -37.4% |
| CC(Oc1ccc([N+](=O)[O-])cc1)C(=O)NCCCN1CCOCC1 (stereo unspecified) | -6.2% |
| COc1ccc(NC(=S)NCCc2c[nH]c3ccccc23)c(OC)c1 | 17.2% |
| O=C(CSc1nc2ccccc2c(=O)n1CCCN1CCOCC1)c1c[nH]c2ccccc12 | 41% |
| O=C(O)c1ccc(S(=O)(=O)c2ccc3c(c2)C(=O)N(c2ccc(Br)cc2)C3=O)cc1 | -8.2% |
| CSCCC(NC(=O)OCc1ccccc1)C(=O)NCc1cccnc1 (stereo unspecified) | -10.2% |
| COc1ccc(OC)c(Nc2nc(NCc3ccco3)nc(N)c2[N+](=O)[O-])c1 | -6.4% |
| NC(=O)c1cccc(NC(=O)Nc2ccc(Cl)cc2)c1 | 9.4% |
| CC(C)Cc1nnc(NC(=O)CCC(=O)NC2CCCC2)s1 | -20.3% |
| CCOC(=O)N1CCc2c(sc(NC(=O)C3=COCCO3)c2C(N)=O)C1 | -29.7% |

| Compound | inhibition |
| --- | --- |
| COc1ccc(N2CC(C(=O)N3CCN(C)CC3)CC2=O)cc1 (stereo unspecified) | 3.9% |
| CC(C)Cn1c(N)c(C(=O)COC(=O)C2CCCCC2)c(=O)n(C)c1=O | 0.4% |
| Cc1cc(CNC(=O)c2cccc([N+](=O)[O-])c2C)c2ccccc2n1 | 2.7% |
| C/C(=N\N(c1ccccc1)c1ccccc1)c1ccco1 | -19.4% |
| O=C(/C=C/c1ccccc1)Nc1cccc(C(=O)O)c1 | 96.6% (active) |
| O=C(CSc1nc2ccccc2o1)Nc1nc2ccccc2s1 | 25.3% |
| CC(CC(=O)O)CC(=O)Nc1cc([N+](=O)[O-])ccc1O (stereo unspecified) | -14.6% |
| CC(=O)Nc1ccc(OCc2nnc(-c3ccc(Cl)cc3)o2)cc1 | -27.9% |
| Nc1[nH]c(N=NC(=O)c2ccccc2)c2ccccc12 | -58.4% |
| CNC(=O)COC(=O)c1ccc(OCC(=O)Nc2ccccc2OC)c(OC)c1 | -18.6% |
| Cc1nc2ccc(S(=O)(=O)NCC(=O)N3CCN(c4ccccn4)CC3)cc2s1 | 8.2% |
| CCC(C(=O)N1CCN(c2ncccn2)CC1)c1ccccc1 (stereo unspecified) | 4.2% |
| C=C1C(C(=O)Nc2ccc(F)cc2)C1C(=O)Nc1ccc(F)cc1 (stereo unspecified) | 3.1% |
| O=C(COc1ccccc1)Nc1ccc(Cl)c(-c2nc3ncccc3o2)c1 | -25.6% |
| CCOC(=O)Cn1cc(/C=N/NC(=O)c2cc3ccccc3o2)c2ccccc21 | 35.8% (active) |
| Cc1nn(C)cc1CN(C)Cc1c(C(=O)N(C)Cc2ccccc2)nc2ccccn12 | -20.3% |
| CNc1ccn(C2CCCO2)c(=O)n1 (stereo unspecified) | 1.2% |
| COc1ccc(CC(=O)OCN2C(=O)c3ccccc3C2=O)cc1 | 0.1% |
| Cc1onc(-c2ccccc2)c1C(=O)N/N=C(\N)COc1ccc(Cl)cc1 | -17.2% |
| NS(=O)(=O)c1ccc(NC(=S)NCc2ccc(Cl)cc2)cc1 | 4.1% |
| Cc1ccc(C)c(C(=O)CN2Cc3ccccc3C2=O)c1 | -5.3% |

| Compound | inhibition |
| --- | --- |
| Cc1nc(SCC(=O)N2CCCc3ccccc32)c2oc3ccccc3c2n1 | -0.3% |
| COC(=O)c1sc(N2CCN(c3ccc(Cl)cc3)CC2)nc1N | 66.9% (active) |
| CCOC(=O)C(CCCOc1ccccc1)C(=O)OCC | 10.5% |
| CCCCn1c(CCC(=O)O)nc2c1c(=O)[nH]c(=O)n2CCC | -15.7% |
| Cc1cc(/C=C2/NC(=O)NC2=O)c(C)n1-c1ccccn1 | -34.5% |
| COCCNC(=S)N(CCc1c(C)[nH]c2ccccc12)Cc1ccco1 | -30.2% |
| CCC(=O)Nc1nc2ccccc2n1Cc1ccc(Cl)cc1 | 101% (active) |
| O=c1[nH]cnc2c1sc1nc3c(c(-c4ccc(Cl)cc4)c12)CCC3 | 78.1% (active) |
| CC1=NNC(=O)/C1=C\c1cn(-c2ccccc2)nc1-c1ccc(F)cc1 | -39.1% |
| CCOC(=O)c1c(O)c(O)c(C(=O)OCC)n1-c1ccccc1 | -8.7% |
| Oc1cccc2ccc(/C=C/c3cccs3)nc12 | -7.6% |
| CCOC(=O)c1cnn(-c2ccccc2)c1-n1cccc1C(=O)C(=O)N(CC)CC | 42.8% (active) |
| COC(=O)c1oc2ccccc2c1-n1cccc1 | -6% |
| CCOC(=O)c1c(C)oc2c1c(C=NCCO)c(O)c1ccccc12 | -37.2% |
| CC(=O)Nc1ccc(S(=O)(=O)N(C)c2ccccc2)cc1 | -12.7% |
| O=C(c1cc2cc(Cl)ccc2o1)N1CCCC1 | -13% |
| COc1ccc(O)c(/C=C2/SC(=S)N(Cc3ccccc3)C2=O)c1 | -3.5% |
| Oc1ccc2ccccc2c1/C=N/Nc1ccccc1 | -38.9% |
| COc1ccc(C(=O)Nc2ccc3c(c2)CCCN3C(=O)c2cccs2)c(OC)c1 | 21.1% |
